# Assay results taken from PubChem BioAssay (NCATS).
# Where “and” joins values, the source holds several entries; their conditions need not be identical. Equal values may be shown once. Inconclusive results are not listed. Calls of active or inactive are those of the source. Unless noted, calls come from the whole dose curve.
# Experiments:
# [1] = target: Vitamin D3 receptor (Homo sapiens) (UniProt P11473); assay: qHTS assay for small molecule agonists of vitamin D receptor signaling (AID 588543); conditions: HEK293T VDR-UAS-bla, beta-lactamase ratio, 16 h; series mostly up to 76.8 µM;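 note: 0% = DMSO basal and 100% = reference agonist control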
# Chain of Vitamin D3 receptor (Homo sapiens) (P11473 whole entry, looked up): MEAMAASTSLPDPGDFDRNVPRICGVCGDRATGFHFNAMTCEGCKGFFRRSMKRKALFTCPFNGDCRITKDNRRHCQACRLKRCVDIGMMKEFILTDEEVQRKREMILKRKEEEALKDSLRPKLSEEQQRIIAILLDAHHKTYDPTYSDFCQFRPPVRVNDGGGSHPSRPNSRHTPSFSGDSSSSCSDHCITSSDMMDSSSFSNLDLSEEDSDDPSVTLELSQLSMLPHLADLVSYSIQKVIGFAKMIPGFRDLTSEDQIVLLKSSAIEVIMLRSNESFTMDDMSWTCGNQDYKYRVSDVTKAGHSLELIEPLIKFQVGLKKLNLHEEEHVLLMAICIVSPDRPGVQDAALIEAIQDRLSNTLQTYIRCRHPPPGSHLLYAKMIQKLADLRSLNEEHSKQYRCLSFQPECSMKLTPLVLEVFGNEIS
# Summary of the method: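 Reporter cells (HEK293T, VDR-UAS-bla) were seeded in medium with 2% charcoal-stripped serum and incubated 5 h, then compounds in concentration series were added for 16 h at 37 °C. Stimulation was scaled between DMSO basal and 50 nM 1α,25-dihydroxyvitamin D3.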
# [2] = target: Thyroid hormone receptor beta (Homo sapiens) (UniProt P10828); assay: qHTS assay for small molecule antagonists of thyroid hormone receptor beta signaling (AID 588547; active = well fitted inhibition curve with a large enough effect in the signal ratio, with a control signal flat, not every such curve was filed as active; the % refers to the signal ratio;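 note: cells stimulated with 0.4 nM T3 agonist during compound exposure; % is set by controls: 0 for no effect and ±100 for the full control effect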); conditions: TR-UAS-bla HEK293, beta-lactamase ratio, antagonist mode, 18 h
# Chain of Thyroid hormone receptor beta (Homo sapiens) (P10828 whole entry, looked up): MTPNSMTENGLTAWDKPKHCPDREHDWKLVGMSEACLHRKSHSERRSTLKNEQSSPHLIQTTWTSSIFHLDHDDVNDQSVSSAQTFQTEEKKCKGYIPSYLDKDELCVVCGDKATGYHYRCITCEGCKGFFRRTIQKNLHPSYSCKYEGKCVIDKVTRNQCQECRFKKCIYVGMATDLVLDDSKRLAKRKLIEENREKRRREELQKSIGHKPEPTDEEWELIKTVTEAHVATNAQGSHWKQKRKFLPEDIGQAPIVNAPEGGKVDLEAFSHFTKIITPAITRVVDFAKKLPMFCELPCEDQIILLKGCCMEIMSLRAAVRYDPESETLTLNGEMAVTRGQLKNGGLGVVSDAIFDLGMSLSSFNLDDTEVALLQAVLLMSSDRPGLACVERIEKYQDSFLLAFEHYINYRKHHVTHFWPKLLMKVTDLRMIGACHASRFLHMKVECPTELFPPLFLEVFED
# Summary of the method: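 Inhibition of T3-driven (0.4nM final) beta-lactamase reporter activity was measured over 0.59 nM to 92 uM compound after 18 h at 37 C. The cells were GripTite HEK293 TR-UAS-bla in charcoal/dextran-stripped serum, with CCF4 ratio read-out and IC50 from Hill fits.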
# [3] = qHTS assay for small molecule activators of the human pregnane X receptor (PXR) signaling pathway (AID 720659; call rule not given here; note: 0% is about no effect); conditions: DPX-2 HepG2 CYP3A4-luciferase, 24 h; series mostly up to 92.3 µM
# [4] = target: Glucocorticoid receptor (Homo sapiens) (UniProt P04150); assay: qHTS assay for small molecule agonists of glucocorticoid receptor signaling (AID 588532; active = well fitted curve in the direction sought with a large enough effect in the signal ratio, with a control signal flat; the % refers to the signal ratio;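 note: 100% = dexamethasone at 0.1 µM and 0% = DMSO only wells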); conditions: HeLa MMTV-bla, beta-lactamase ratio, agonist, 18 h; activation: stronger effect = higher value, percent of dexamethasone control, DMSO zero
# Chain of Glucocorticoid receptor (Homo sapiens) (P04150 whole entry, looked up): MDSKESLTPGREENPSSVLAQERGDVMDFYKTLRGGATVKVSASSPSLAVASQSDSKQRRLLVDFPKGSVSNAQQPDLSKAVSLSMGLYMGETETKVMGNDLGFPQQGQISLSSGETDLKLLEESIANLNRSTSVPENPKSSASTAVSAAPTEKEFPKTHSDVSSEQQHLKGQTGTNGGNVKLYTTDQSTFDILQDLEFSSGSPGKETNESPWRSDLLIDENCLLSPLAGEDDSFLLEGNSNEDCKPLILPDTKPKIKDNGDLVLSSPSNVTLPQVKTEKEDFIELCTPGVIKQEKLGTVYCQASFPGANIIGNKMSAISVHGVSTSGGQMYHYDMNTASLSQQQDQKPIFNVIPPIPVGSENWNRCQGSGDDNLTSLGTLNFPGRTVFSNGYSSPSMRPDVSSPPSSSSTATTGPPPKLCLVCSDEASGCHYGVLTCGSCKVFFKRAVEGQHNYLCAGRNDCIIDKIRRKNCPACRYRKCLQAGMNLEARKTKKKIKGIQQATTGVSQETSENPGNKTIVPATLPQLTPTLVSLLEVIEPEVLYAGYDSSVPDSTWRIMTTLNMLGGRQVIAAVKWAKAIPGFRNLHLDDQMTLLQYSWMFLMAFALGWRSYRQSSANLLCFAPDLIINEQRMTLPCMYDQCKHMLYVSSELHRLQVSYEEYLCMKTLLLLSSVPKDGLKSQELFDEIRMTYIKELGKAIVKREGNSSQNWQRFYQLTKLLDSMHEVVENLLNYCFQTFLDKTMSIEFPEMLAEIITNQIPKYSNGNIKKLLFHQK
# Summary of the method: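 Quantitative HTS using CellSensor MMTV-bla HeLa cells in charcoal/dextran-treated serum; compounds tested up to 92 uM. After 18 h at 37 C, CCF4 dye reported reporter induction.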
# [5] = qHTS assay for small molecule antagonists of peroxisome proliferator-activated receptor delta signaling (AID 588535; active = well fitted inhibition curve with a large enough effect in the signal ratio, with a control signal flat, not every such curve was filed as active; the % refers to the signal ratio; note: potency is the fitted concentration of half-maximal effect;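 for max response: cells co-treated with a PPAR-delta agonist as stimulator during compound exposure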); conditions: HEK293T PPARd-UAS-bla, beta-lactamase FRET ratio, 18 h; 460 nm channel
# Summary of the method: (§1)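 Titrations were run on PPAR-delta-UAS-bla HEK293T cells in charcoal/dextran-stripped serum, incubated 18 h at 37 C. CCF4 fluorescence (460/530 nm) after 2 h RT; Hill equation yields IC50 and maximal response.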
# [6] = target: Peroxisome proliferator-activated receptor delta (Homo sapiens) (UniProt Q03181); assay: as above; conditions: HEK293T PPARd-UAS-bla, beta-lactamase FRET ratio, 18 h; series mostly up to 76.7 µM
# Chain of Peroxisome proliferator-activated receptor delta (Homo sapiens) (Q03181 whole entry, looked up): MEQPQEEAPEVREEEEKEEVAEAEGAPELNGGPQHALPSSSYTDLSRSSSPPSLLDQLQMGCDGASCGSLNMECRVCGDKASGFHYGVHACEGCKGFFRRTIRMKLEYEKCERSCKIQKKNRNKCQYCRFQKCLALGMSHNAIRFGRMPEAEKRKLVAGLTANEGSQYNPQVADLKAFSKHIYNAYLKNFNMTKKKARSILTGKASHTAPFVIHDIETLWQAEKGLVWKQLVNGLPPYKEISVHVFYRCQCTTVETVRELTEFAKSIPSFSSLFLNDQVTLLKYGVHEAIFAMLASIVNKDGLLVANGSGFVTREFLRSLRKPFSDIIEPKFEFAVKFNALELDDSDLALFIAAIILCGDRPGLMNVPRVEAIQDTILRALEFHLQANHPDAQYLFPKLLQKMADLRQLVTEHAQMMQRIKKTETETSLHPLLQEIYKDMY
# Summary of the method: as §1
# [7] = qHTS assay for small molecule activators of the nuclear factor-kappa B (NF-kB) signaling pathway (AID 651749; active = well fitted activation curve with a large enough effect in the signal ratio; the % refers to the signal ratio; note: % of control where 0% means no effect); conditions: NF-kB-bla ME-180 cells, beta-lactamase FRET ratio, 16 h; activation: stronger effect = higher value
# Summary of the method: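 Activation measured after 16 hr compound treatment at 37C, 5% CO2, of 2,000 ME-180 cells/well stably expressing an NF-kB response element–driven beta-lactamase reporter, via FRET-disruption fluorescence.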
# [8] = qHTS assay for small molecule agonists of the antioxidant response element (ARE) signaling pathway (AID 651741; active = well fitted activation curve with a large enough effect in the signal ratio; the % refers to the signal ratio; note: potency is the fitted concentration of half-maximal effect; for activation: % of control where 0% means no effect); conditions: HepG2 ARE-bla reporter, beta-lactamase FRET ratio, 16 h; series mostly up to 96 µM
# Summary of the method: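 Beta-lactamase reporter under ARE control in HepG2 cells, 2,000 per well, was induced by 16 h compound treatment at 37 C. Read-out was fluorescence from LiveBLAzer B/G FRET substrate after 2 h at room temperature.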
# [9] = target: Androgen receptor (Homo sapiens) (UniProt P10275); assay: qHTS assay for small molecule agonists of androgen receptor signaling (AID 588515; active = well fitted curve in the direction sought with a large enough effect in the signal ratio, with a control signal flat; the % refers to the signal ratio; note: % is set by controls: 0 for no effect and ±100 for the full control effect); conditions: AR-UAS-bla HEK293, beta-lactamase ratio, agonist 16 h; stronger effect = higher value
# Chain of Androgen receptor (Homo sapiens) (P10275 whole entry, looked up): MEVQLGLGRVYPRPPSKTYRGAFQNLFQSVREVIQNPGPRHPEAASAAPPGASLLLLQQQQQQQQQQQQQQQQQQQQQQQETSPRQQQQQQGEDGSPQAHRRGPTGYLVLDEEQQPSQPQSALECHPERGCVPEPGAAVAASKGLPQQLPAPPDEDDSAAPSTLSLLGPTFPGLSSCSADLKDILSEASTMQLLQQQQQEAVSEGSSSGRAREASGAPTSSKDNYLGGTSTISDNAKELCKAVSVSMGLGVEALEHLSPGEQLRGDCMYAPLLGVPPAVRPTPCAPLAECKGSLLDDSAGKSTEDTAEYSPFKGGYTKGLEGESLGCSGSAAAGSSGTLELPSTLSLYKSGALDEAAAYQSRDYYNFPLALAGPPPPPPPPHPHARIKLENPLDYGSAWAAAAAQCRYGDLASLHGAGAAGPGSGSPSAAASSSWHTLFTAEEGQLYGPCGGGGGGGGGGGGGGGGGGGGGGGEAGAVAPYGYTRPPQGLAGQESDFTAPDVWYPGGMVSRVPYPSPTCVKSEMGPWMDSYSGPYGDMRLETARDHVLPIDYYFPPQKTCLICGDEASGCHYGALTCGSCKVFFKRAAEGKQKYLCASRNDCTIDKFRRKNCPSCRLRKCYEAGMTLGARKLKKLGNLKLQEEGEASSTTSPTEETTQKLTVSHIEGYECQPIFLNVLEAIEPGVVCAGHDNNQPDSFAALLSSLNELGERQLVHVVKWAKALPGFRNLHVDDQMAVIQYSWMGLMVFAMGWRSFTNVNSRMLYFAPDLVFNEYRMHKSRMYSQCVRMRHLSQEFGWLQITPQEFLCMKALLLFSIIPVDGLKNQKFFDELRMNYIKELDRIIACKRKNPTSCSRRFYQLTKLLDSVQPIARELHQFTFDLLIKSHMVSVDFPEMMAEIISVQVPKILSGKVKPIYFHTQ
# Summary of the method: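 Stimulation of an AR-responsive β-lactamase reporter in GripTite HEK293 cells was measured after 16 h compound exposure at 37 °C, via CCF4 fluorescence after 2 h RT. EC50 from Hill fits, normalized to R1881 at 30 nM.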
# [10] = target: Androgen receptor (Homo sapiens) (UniProt P10275); assay: qHTS assay for small molecule antagonists of androgen receptor signaling (AID 588516; active = well fitted curve in the direction sought with a large enough effect in the signal ratio, with a control signal flat, not every such curve was filed as active; the % refers to the signal ratio; note: potency is the fitted concentration of half-maximal effect); conditions: AR-UAS-bla HEK293, beta-lactamase ratio, antagonist mode, 16 h; series mostly up to 76.8 µM
# Summary of the method: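 Cells were plated and incubated 5 h, compounds added in titration, then R1881 (10 nM final) as agonist. After 16 h at 37 C, CCF4 substrate was loaded for 2 h at room temperature and fluorescence measured.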
# [11] = target: Bile acid receptor (Homo sapiens) (UniProt Q96RI1); assay: qHTS assay for small molecule antagonists of farnesoid X receptor signaling (AID 588526); conditions: HEK293T FXR-UAS-bla, beta-lactamase ratio, antagonist mode; series mostly up to 76.7 µM; note: potency is the fitted concentration of half-maximal effect
# Chain of Bile acid receptor (Homo sapiens) (Q96RI1 whole entry, looked up): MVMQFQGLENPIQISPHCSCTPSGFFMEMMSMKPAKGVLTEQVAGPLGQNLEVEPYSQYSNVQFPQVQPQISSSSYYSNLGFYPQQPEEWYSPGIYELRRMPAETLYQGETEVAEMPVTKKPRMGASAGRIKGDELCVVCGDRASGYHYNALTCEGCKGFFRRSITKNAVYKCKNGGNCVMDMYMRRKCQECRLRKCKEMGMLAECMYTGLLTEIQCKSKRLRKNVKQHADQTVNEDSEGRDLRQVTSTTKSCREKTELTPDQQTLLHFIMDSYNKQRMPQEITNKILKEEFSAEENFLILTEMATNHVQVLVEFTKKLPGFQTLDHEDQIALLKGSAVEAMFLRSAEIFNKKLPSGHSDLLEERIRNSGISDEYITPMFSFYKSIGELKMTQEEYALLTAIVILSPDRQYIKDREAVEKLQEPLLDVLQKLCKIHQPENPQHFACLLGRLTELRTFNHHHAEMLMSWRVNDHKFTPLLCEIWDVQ
# Summary of the method: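 Beta-lactamase reporter antagonist mode: HEK293T FXR-UAS-bla cells, titrated compound, CDCA stimulation, 16 h 37 C, CCF4 dye 2 h RT. Data normalized to CDCA 50 uM and DMSO; Hill-fit IC50.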
# [12] = target: Cytochrome P450 3A4 (Homo sapiens) (UniProt P08684); assay: qHTS Assay for Inhibitors and Substrates of Cytochrome P450 3A4 (AID 884; active = well fitted curve in the direction sought with a large enough effect; an effect the other way counts as inactive or inconclusive; note: potency is the fitted concentration of half-maximal effect; nearly all actives have a fitted effect of over 50% in size); conditions: recombinant CYP3A4, Luciferin-PPXE luminescence; series mostly up to 57.1 µM
# Chain of Cytochrome P450 3A4 (Homo sapiens) (P08684 whole entry, looked up): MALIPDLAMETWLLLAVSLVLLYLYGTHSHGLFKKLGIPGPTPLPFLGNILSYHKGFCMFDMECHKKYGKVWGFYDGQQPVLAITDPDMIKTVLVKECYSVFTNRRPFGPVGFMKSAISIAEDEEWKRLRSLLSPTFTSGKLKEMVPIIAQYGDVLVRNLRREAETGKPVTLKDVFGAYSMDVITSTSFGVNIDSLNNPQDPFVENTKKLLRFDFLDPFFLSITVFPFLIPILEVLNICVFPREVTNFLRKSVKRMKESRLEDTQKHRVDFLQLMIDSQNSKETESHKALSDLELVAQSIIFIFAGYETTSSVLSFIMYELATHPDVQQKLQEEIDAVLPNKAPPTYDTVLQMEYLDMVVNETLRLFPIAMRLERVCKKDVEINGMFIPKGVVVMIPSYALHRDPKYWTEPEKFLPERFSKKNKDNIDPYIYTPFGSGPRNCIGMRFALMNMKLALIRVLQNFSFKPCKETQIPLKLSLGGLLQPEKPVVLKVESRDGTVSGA
# Summary of the method: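 Luminescent readout of luciferin produced by CYP3A4 (20 nM) dealkylation of Luciferin-PPXE, 25 uM (its KM). NADPH-driven reaction ran 60 min at RT after 10 min compound preincubation; data scaled to 57 uM ketoconazole as 100% inhibition.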
# [13] = target: Cytochrome P450 3A4 (Homo sapiens) (UniProt P08684); assay: qHTS Assay for Activators of Cytochrome P450 3A4 (AID 885; active = well fitted curve in the direction sought with a large enough effect; an effect the other way counts as inactive or inconclusive; note: nearly all actives have a fitted effect of over 65% in size); conditions: recombinant CYP3A4, Luciferin-PPXE luminescence, 60 min; series mostly up to 57.1 µM
# Summary of the method: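 Luminescent readout of luciferin formed from 25 uM Luciferin-PPXE (KM level) by 20 nM CYP3A4 in 200 mM KPO4, with 60 min NADPH-driven reaction at room temperature after 10 min compound exposure. Ketoconazole (57 uM) defined 100% inhibition.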
# [14] = target: Bile acid receptor (Homo sapiens) (UniProt Q96RI1); assay: qHTS assay for small molecule agonists of farnesoid X receptor signaling (AID 588527); conditions: HEK293T FXR-UAS-bla, beta-lactamase ratio, 16 h; activation: stronger effect = higher value;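 note: 0% = vehicle basal and 100% = reference agonist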
# Summary of the method: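 Agonist-mode beta-lactamase reporter in GeneBLAzer FXR-UAS-bla HEK293T cells, titration up to 92 uM, 16 h exposure at 37 C, CCF4 fluorescence. Response scaled to DMSO (0%) and 100 uM chenodeoxycholic acid (100%), then Hill-fitted for EC50 and efficacy.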
smiles,measurement,setting,value
CCNc1nc(NCC)nc(SC)n1,outcome,[1],inactive
same,activity change % (negative = inhibition),[2],-6.04% (inactive)
same,outcome,[3],inactive
COC(=O)NS(=O)(=O)c1ccc(N)cc1,activation,[4],-1.43% (inactive) and 1.04% (inactive)
same,max response,[5],-5.88%
same,Potency,[6],inactive
same,outcome,[1],inactive
same,activity change % (negative = inhibition),[2],-3.22% (inactive) and 3.54% (inactive)
same,activation,[7],-0.373% (inactive) and -0.594% (inactive)
same,outcome,[3],inactive
OC(Cn1cncn1)(c1ccc(F)cc1)c1ccccc1F (configuration not stated),outcome,[1],inactive
same,Potency,[8],inactive
same,activation,[7],0.295% (inactive)
same,outcome,[3],inactive
COc1cc(Cl)c(OC)cc1Cl,activation,[4],-1.33% (inactive)
same,outcome,[1],inactive
same,activity change % (negative = inhibition),[2],4.96% (inactive)
same,Potency,[8],inactive
C/C=C(\C)C(=O)O[C@H]1C[C@@H](OC(C)=O)[C@@]2(C(=O)OC)CO[C@H]3[C@@H](O)[C@@](C)([C@]45O[C@@]4(C)[C@H]4C[C@@H]5O[C@@H]5OC=C[C@@]54O)[C@H]4[C@]1(CO[C@]4(O)C(=O)OC)[C@@H]32,activation,[9],2.71% (inactive)
same,Potency,[10],inactive
same,Potency,[11],inactive
same,outcome,[1],inactive
same,activity change % (negative = inhibition),[2],7.18% (inactive)
same,activation,[7],-1.4% (inactive)
CCCCC(CC)CO[N+](=O)[O-] (configuration not stated),activation,[4],-6.71% (inactive)
same,max response,[5],-28%
same,Potency,[6],inactive
same,activity change % (negative = inhibition),[2],-3.31% (inactive)
same,outcome,[3],inactive
CCOS(=O)(=O)OCC,activation,[4],-9.13% (inactive)
same,max response,[5],-21.4%
same,Potency,[6],inactive
same,outcome,[1],inactive
same,activity change % (negative = inhibition),[2],3.34% (inactive)
same,Potency,[8],inactive
same,outcome,[3],inactive
O=C=Nc1ccc(Cl)cc1,max response,[5],-52.1%
same,Potency,[6],inactive
same,activation,[7],-0.765% (inactive)
same,outcome,[3],inactive
O=C(NC(=O)c1c(F)cccc1F)Nc1ccc(OC(F)(F)C(F)OC(F)(F)F)c(Cl)c1 (configuration not stated),max response,[5],59.9%
same,Potency,[6],inactive
same,outcome,[1],inactive
same,activity change % (negative = inhibition),[2],12.3% (inactive)
same,outcome,[3],inactive
CCCN(CC)CC1COC2(CCC(C(C)(C)C)CC2)O1 (configuration not stated),activation,[4],11.4% (inactive)
same,max response,[5],36.1%
same,Potency,[6],inactive
same,outcome,[1],inactive
same,Potency,[8],inactive
same,outcome,[3],inactive
Cc1cc(Cl)ccc1OC(C)C(=O)O (configuration not stated),max response,[5],36.3%
same,Potency,[6],inactive
same,activity change % (negative = inhibition),[2],-3.04% (inactive)
same,Potency,[8],inactive
same,activation,[7],-2.72% (inactive)
same,outcome,[3],inactive
c1cc(OCC2CO2)cc(OCC2CO2)c1 (configuration not stated),Potency,[12],15.8 µM (active)
same,Potency,[13],inactive
same,activation,[9],-20.7% (inactive)
same,Potency,[10],inactive
same,activation,[14],0.408% (inactive)
same,max response,[5],21.9%
same,Potency,[6],inactive
same,activity change % (negative = inhibition),[2],15% (inactive)
same,Potency,[8],29.8 µM (active)
CCNP(=S)(OC)O/C(C)=C/C(=O)OC(C)C (configuration not stated),activation,[4],-6.1% (inactive)
same,outcome,[1],inactive
same,activation,[7],0.112% (inactive)
CCc1ccc(C(=O)NN(C(=O)c2cc(C)cc(C)c2)C(C)(C)C)cc1,Potency,[12],3.98 µM (active)
same,Potency,[13],inactive
same,activation,[4],-6.89% (inactive)
same,outcome,[1],inactive
same,activity change % (negative = inhibition),[2],18% (inactive)
same,activation,[7],-3.3% (inactive)
CC1(C)Cc2cccc(O)c2O1,outcome,[1],inactive
same,activity change % (negative = inhibition),[2],-2.82% (inactive)
same,Potency,[8],inactive
same,outcome,[3],inactive
CC(C)(c1ccccc1)c1cc(-n2nc3ccccc3n2)c(O)c(C(C)(C)c2ccccc2)c1,activation,[4],-6.85% (inactive)
same,max response,[5],10.7%
same,Potency,[6],inactive
same,outcome,[1],inactive
same,activation,[7],0.903% (inactive)
same,outcome,[3],inactive
CCSCc1ccccc1OC(=O)NC,Potency,[11],inactive
same,activation,[14],3.09% (inactive)
same,activation,[4],1.02% (inactive)
same,outcome,[1],inactive
same,activity change % (negative = inhibition),[2],-8.58% (inactive)
Oc1ccc(C2(c3ccc(O)cc3)c3ccccc3-c3ccccc32)cc1,Potency,[11],28.2 µM (active)
same,activation,[4],-14.6% (inactive)
same,outcome,[1],inactive
CC1(C)CN=C(NN=C(/C=C/c2ccc(C(F)(F)F)cc2)/C=C/c2ccc(C(F)(F)F)cc2)NC1,Potency,[10],35.5 µM (active)
same,Potency,[11],31.6 µM (active)
same,max response,[5],-117%
same,Potency,[6],39.8 µM (active)
same,outcome,[3],inactive
CCCN(CCC)c1c([N+](=O)[O-])cc(C(F)(F)F)c(N)c1[N+](=O)[O-],activation,[14],9.33% (inactive)
CCN(CC)C(=O)C(C)Oc1cccc2ccccc12 (configuration not stated),Potency,[11],inactive
same,activation,[14],-1.49% (inactive)
same,Potency,[8],inactive
